In the supplement of paper PMC6555819:

system: LXRa homodimer (NR concentration 270 nM); test: PBM binding z-score (relative to random genomic background probes); higher = stronger binding; sequences stand for … in GC…GCGATTGACAGCGTAGAATGAAGG
How it was run: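 Custom Agilent 4×180K protein-binding microarrays carried double-stranded probes. Their 34-nt variable regions held direct-repeat seeds, single-nucleotide variants, half-site ablations and random human genomic background sequences. Arrays were incubated 1 h with ligand-free nuclear receptor dimers in PBS pH 7.4, 2% milk, 0.02% Triton X-100, 1 mM DTT, 0.2 mg/mL BSA and 0.4 mg/ml salmon testes DNA. Antibodies against each partner (one per run) detected binding, and scanned fluorescence was regression-normalized. Binding z-scores use random background probes as reference.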

Q: Which PBM binding z-score does the source give for CCTTACGGGACACTGACAGGTTATAGCATTTGGA here?
A: 0.186

Q: AGAACGAGGGCAATGAGTTGAGAGCACGGGTGGC was tested. Which PBM binding z-score did it give?
A: -0.343

Q: With CCTGCTAGGTCAATGGTCGGCTAAAGCAGCTCGC as the sequence, how does the PBM binding z-score read?
A: 0.0582

Q: Which PBM binding z-score does the source give for CCGACTGGGGCTAAGGTTACCATACTCAGTACGA here?
A: -0.428

Q: With CTTCCAAGGTCAATGCTAGGTCAGTGAAAGCATT as the sequence, how does the PBM binding z-score read?
A: 3.58

Q: Which PBM binding z-score does the source give for CATACTGGGCCAAAGGTCATTGATTCCAATGCTC here?
A: 4.2

Q: With AGAACGAGGGCACGCTGAGTTGCTAGCAGAGTAG as the sequence, how does the PBM binding z-score read?
A: -0.756

Q: With CCTCGGAGGACCACAGGAGGTCAGAGCTGCCAGA as the sequence, how does the PBM binding z-score read?
A: 0.525

Q: How did the PBM binding z-score turn out when AGTCAAAGTTCAGGACGAGGTTACGTAAAGCACG was run?
A: 2.06

Q: How did the PBM binding z-score turn out when TCTAGTTGGTCACGGACGTCACACACGACGGGTA was run?
A: -0.153

Q: How did the PBM binding z-score turn out when TAGCCTAGGTCATTGCGCCAGTATAGTACGCATC was run?
A: 1.05

Q: With TCTTTTAGATCAAGCAGGTTAAGAAAGCCTGAGT as the sequence, how does the PBM binding z-score read?
A: -0.177

Q: For CATACAGGGTCAGCTAGGCCACAGTAGGGACGGC, which PBM binding z-score is on record?
A: -0.102

Q: Which PBM binding z-score does the source give for GCTAGTTGGTCAGTAAAAGGTCACACGCCGGTCG here?
A: 4.69

Q: For ACAGACAAGTGAGTGAAGGTAACTCAGCTGGACG, which PBM binding z-score is on record?
A: -0.475

Q: For CCTACTGGGCCATTCAGAGGTCTTTGATCATATG, which PBM binding z-score is on record?
A: -0.37

Q: For CCGACTGGGGTAGAAAGGTTACCATACCATCCGG, which PBM binding z-score is on record?
A: -0.133

Q: With CCGACTGGGGCATAAGGTTAGCATAAGCCAGCCC as the sequence, how does the PBM binding z-score read?
A: -0.738

Q: For CGTCAAAGTTCCACTAAGGTAACGTAAAGCACGC, which PBM binding z-score is on record?
A: -0.0633

Q: For CCGACTGGGGCAGATAGGTTACCATACCATCCGG, which PBM binding z-score is on record?
A: 0.171

Q: With CATACAGGGTCAGCTAGGCGAGAGTAGGGACGGC as the sequence, how does the PBM binding z-score read?
A: -0.0386

Q: Which PBM binding z-score does the source give for GGAACGAGGGCAAGTTGATCGCAGAGTTTGATGG here?
A: -0.518

Q: Which PBM binding z-score does the source give for ACAGACAGGTGATGAAGCTAACTCAGGCTATCAT here?
A: -0.326

Q: Which PBM binding z-score does the source give for GCATATAGGTAATACAAGGTAAAAGTCCGATTGT here?
A: -0.476

Q: How did the PBM binding z-score turn out when TCTGGGAGGACACGAAAGGTCAGAGCTCGACATC was run?
A: 3.31

Q: With CCGACTGGGGCAAAGTTACCATAACGCACAGCCA as the sequence, how does the PBM binding z-score read?
A: -0.498

Q: For AGAATGAGGTTAAGATGAGGGAAACAGAATACAT, which PBM binding z-score is on record?
A: 0.0375

Q: Which PBM binding z-score does the source give for ATATGTAGATTATCGGGTCATTCAGTTTGCGCAT here?
A: 1.98

Q: TCATATTGGTAAAGGTGAAAGTCGAACGATATGA was tested. Which PBM binding z-score did it give?
A: -0.299

Q: How did the PBM binding z-score turn out when TCTCGGAGCACACGAAGGTCAGAGCTTTCCAGAG was run?
A: -0.215

Q: With CAAACTAGGTCAAGAGATCAAAGTCCGCTTCCCG as the sequence, how does the PBM binding z-score read?
A: 0.62

Q: For ATCGAAAGGTCGAGGGTGAGTATACCCACCCGAA, which PBM binding z-score is on record?
A: 0.143

Q: With CAGCCTAGGTCAGGGCCAGTATTGGAGGAACGTT as the sequence, how does the PBM binding z-score read?
A: -0.403

Q: ATCGAAAGGTCGAAGGTGAGTGTACCCACCCGAA was tested. Which PBM binding z-score did it give?
A: 0.164

Q: For CGAACTAGGTTAAGGACAGTGAATCTCCGCACGC, which PBM binding z-score is on record?
A: -0.213

Q: Which PBM binding z-score does the source give for TCATATAGGTAATACAGGTGAAAGCCGGCATCTA here?
A: 0.571

Q: With CCTGCTAGGTCATCGTCAGCTAATCTACAGTATG as the sequence, how does the PBM binding z-score read?
A: 0.112

Q: For TCTTGGAGATCAACAGGAGGTTAAGAAAGATCGA, which PBM binding z-score is on record?
A: -0.0581

Q: For GCGACTGGGGCAAAGCAGGTTACCATAAGGTTGG, which PBM binding z-score is on record?
A: -0.593

Q: With TAGCCTAGGTCATGGACCAGTATACCACGCGAAC as the sequence, how does the PBM binding z-score read?
A: 0.268
